Screens: PubChem, National Center for Advancing Translational Sciences (NCATS)
Rows were chosen to be rich in hits. Some 1% of all compounds tested hit in one or more screens of this group.
NPSR antag: neuropeptide S receptor (human) antagonism, cAMP; CHO-NPSR cells, cAMP TR-FRET, antagonist mode; Potency, µM (highest dose often 38.3 µM), inactives show at the highest dose activity change, negative = inhibition, most hits filed as inhibitors; Q6W5P4; 220,000 tested, 1% active; also: potency is read from the fitted curve at half-maximal effect; % is scaled to controls: 0 for no effect and ±100 for the full control effect; nearly all actives have a fitted effect of over 50% in size
TRb-SRC2 inh: TRbeta-SRC2 interaction inhibition. 280,000 tested, 0.065% active. Potency, µM (top dose mostly 106 µM), for the others: at the top dose activity change, negative = inhibition, hits mostly inhibitors. TRbeta-SRC2 peptide binding, fluorescence polarization; receptor liganded with 1 µM T3. P10828;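 also: potency is read from the fitted curve at half-maximal effect; plate controls were bound peptide for no effect and peptide without receptor for full effect; nearly all actives have a fitted effect of over 50% in size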
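Polarization signal, normalized between peptide-alone and full complex controls, measured compound effects on T3-liganded human TRb LBD (0.6 uM) binding 20 nM Texas Red SRC2 peptide after 5 hr.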
TCR act: activates T cell receptor signaling; Potency, µM (top dose mostly 9.22 µM), for inactives: at the highest dose activation of IL-2 secretion, actives largely listed as activators; primary human leukocytes, anti-CD3, IL-2 HTRF, 48 h; 330,000 tested, under 10 active; AID 504894; also: % of control where 0% means no effect
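IL-2 release read by HTRF sandwich (Eu cryptate donor, d2 acceptor, 665 nm emission) after 48 hr exposure of primary human leukocytes to compound together with anti-CD3 beads in the absence of co-stimulatory signals.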
FBPA coupling cs: counter-screen for Giardia aldolase inhibitors: coupling enzyme system; activity change, negative = inhibition, % at 58.2 µM, hits read low; AID 2472; coupling enzyme system counterscreen, AmpLite Red fluorescence; 290,000 tested, 0.67% active; in the data active = activity change below about -30%; also: % is scaled to controls: 0 for no effect and ±100 for the full control effect
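First, compound is pin-transferred into glyceraldehyde-3-phosphate coupling-enzyme reagent at 57.5 uM final and held 10 min at RT. Next, substrate, coupling system and AmpLite Red are added. After 20 min RT, fluorescence (525/598 nm) is read.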
TR SRC2 fluor cs: alters Texas Red total fluorescence, flagging assay interference; TRb/SRC2 Texas Red total fluorescence interference; Potency, µM (titrated, usually from 106 µM), for the others: top-dose fluorescence change, negative = quenching; 280,000 tested, 0.29% active; AID 1479; active = well fitted curve in either direction with a large enough effect; inconclusive = small, poorly fitted or top-dose-only effect; also: potency is read from the fitted curve at half-maximal effect; % is scaled to controls: 0 for no effect and ±100 for the full control effect
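Flags fluorescent or light-absorbing compounds by total fluorescence, S + 2P, at 555 nm excitation and 632 nm emission. Mixture: 20 nM Texas Red SRC2 peptide, 0.6 uM human TRb LBD, 1 uM T3, 5% DMSO; compound exposure 5 h at ambient temperature.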
TSHR antag: blocks TSH signaling through the human TSH receptor; P16473; TSHR-expressing cells, TSH-stimulated cAMP HTRF, 2 h; active compounds read low; activity change, negative = inhibition, % at 11.5 µM; 330,000 tested, 0.2% active;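 active = activity change below a set negative limit, meaning inhibition stronger than a set level, cut at about -70% in these data; inconclusive = activity change between two set negative limits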; also: % is scaled to controls: 0 for no effect and ±100 for the full control effect
Target sequence (P16473 whole entry, looked up): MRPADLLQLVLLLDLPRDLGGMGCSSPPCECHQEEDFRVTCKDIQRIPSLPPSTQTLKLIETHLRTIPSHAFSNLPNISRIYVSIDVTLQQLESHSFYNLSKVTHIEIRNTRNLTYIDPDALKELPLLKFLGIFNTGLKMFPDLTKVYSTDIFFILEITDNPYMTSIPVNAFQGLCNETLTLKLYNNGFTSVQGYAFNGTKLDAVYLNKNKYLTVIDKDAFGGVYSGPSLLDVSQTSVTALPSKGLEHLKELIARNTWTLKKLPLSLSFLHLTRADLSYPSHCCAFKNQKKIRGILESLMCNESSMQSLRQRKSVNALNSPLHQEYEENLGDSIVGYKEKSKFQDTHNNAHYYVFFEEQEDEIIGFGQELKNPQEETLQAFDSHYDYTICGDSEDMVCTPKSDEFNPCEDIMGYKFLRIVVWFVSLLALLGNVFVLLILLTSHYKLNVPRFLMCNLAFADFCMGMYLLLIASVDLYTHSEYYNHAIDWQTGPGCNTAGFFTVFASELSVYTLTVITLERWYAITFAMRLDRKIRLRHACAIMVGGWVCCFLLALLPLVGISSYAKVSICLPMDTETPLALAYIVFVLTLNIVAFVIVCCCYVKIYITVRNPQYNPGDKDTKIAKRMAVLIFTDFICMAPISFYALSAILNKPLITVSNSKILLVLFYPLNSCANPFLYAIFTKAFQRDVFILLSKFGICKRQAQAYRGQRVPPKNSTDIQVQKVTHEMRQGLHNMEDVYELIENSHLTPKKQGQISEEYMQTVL
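Inhibition of cAMP made by TSHR-expressing cells under TSH stimulation (4nM final, EC80; 2 h, 37 deg C) is quantified with a one-step lysis HTRF kit, anti-cAMP cryptate versus cAMP-d2.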
Starred values were filed as active, the others as inactive; ? = inconclusive; . = no result shown; [ ] = remark or other dose. Unless noted, calls follow the shape of the dose curve; as a rule, active = well fitted curve in the direction sought with a large enough effect; inconclusive = small, poorly fitted or top-dose-only effect, or another doubt; inactive = no such curve, though single readings can be large; an effect the other way counts as inactive or inconclusive.

SMILES	NPSR antag	TRb-SRC2 inh	TCR act	FBPA coupling cs	TR SRC2 fluor cs	TSHR antag
Cc1ccc(S(=O)(=O)C(CNC(=O)C(=O)NCCc2ccc(Cl)cc2)c2cccs2)cc1 (configuration not stated)	.	-4.5%	.	.	-0.8%	.
Cc1nn(-c2ccccn2)c2c1-c1nc(N)ncc1CC2	-10.0%[46.1 µM]	-16.1%	-2.7%	-47.1*	2.9%	32.6
CCCCCOP(=O)(OCCCCC)C1(NS(=O)(=O)c2ccccc2)C=CC(=O)c2ccccc21 (configuration not stated)	10µM*	-3.7%	3.7%	-8.5	-4.5%	10.7
COc1ccccc1NC(=O)c1nc(S(=O)(=O)Cc2ccccc2)ncc1Cl	.	.	1.2%	.	.	-78.5*
Cc1ccc(-c2cc(C(F)F)n3ncc(C(=O)Nc4c(C)nn(Cc5c(Cl)cccc5Cl)c4C)c3n2)cc1	-9.2%[46.1 µM]	-9.8%	1.9%	4.7	2.2%	8.5
O=C(Nc1ccc2nc3ccccc3nc2c1)c1ccc(Br)cc1	13.0%	-1.4%	5.1%[46.1 µM]	-39.4*	3.2%	21.2
CC(=O)Nc1ccc2nc3ccccc3nc2c1	-45.2%	-1.4%	7.4%	-33.2*	-9.7%	-13.7
C=CCn1c(N)c(C(=O)Nc2cccc(C)c2)c2nc3ccccc3nc21	?	-5.4%	2.6%	-33.8*	-0.3%	13.1
CCOC(=O)C1=C(O)c2ccccc2C(=O)/C1=C\c1ccc(CC)cc1	?	-0.4%	-1.9%	-47.6*	-7.3%	-34.0
CCCC(=O)NC(=S)N1CCN(c2ccc([N+](=O)[O-])cc2)CC1	2.6%	0.1%	10.9%[46.1 µM]	-31.7*	-1.5%	14.4
CC1=NNC(=O)/C1=C\c1cn(-c2ccccc2)nc1-c1ccc(Cl)cc1	2.51µM*	7.0%	3.5%	-2.4	-0.1%	-12.8
Brc1cccc(C2Nc3cccc4cccc(c34)N2)c1	.	.	6.2%	-4.1	.	-1.1
CN1c2ccccc2C(C)(C)C12C=Nc1c(ccc3ccccc13)O2 (configuration not stated)	-17.2%[46.1 µM]	?	0.2%	-78.1*	-24.4%	-4.0
CCCS(=O)(=O)N1CC(=O)N(c2ccccc2F)C(C)(C(=O)NC2CCCCCC2)C1 (configuration not stated)	.	-4.9%	.	.	4.1%	.
Cc1ccc(-c2cc(C(F)F)n3ncc(C(=O)Nc4c(C)nn(Cc5ccccc5Cl)c4C)c3n2)cc1	3.98µM*	-6.5%	-3.6%	-1.8	1.3%	-7.6
COc1c(C)cccc1C(=O)Nc1ccc(Cl)c(-c2nc3cc(C)ccc3o2)c1	.	2.6%	.	.	3.4%	.
COCCNC(=O)C1CCN(C(=O)c2cc3sccc3n2Cc2ccc(Cl)cc2)CC1	.	-6.3%	.	.	28.2µM*[quencher]	.
O=C(CCc1nc2cccnc2n1Cc1ccccc1)NCc1cccc(Cl)c1	.	-2.7%	.	.	-2.5%	.
CCOC(=O)C1=C(C)NC(=O)NC1c1ccc(OCC(=O)Nc2ccccc2)c(OC)c1 (configuration not stated)	-18.9%[46.1 µM]	-21.7%	-6.0%	-2.4	1.6%	3.3
COC(=O)c1ccc(OC(=O)CS(=O)c2ccccc2[N+](=O)[O-])cc1 (configuration not stated)	-9.7%	-2.9%	-3.6%	0.1	0.0%	6.5
COC(=O)c1c(NC(C)=O)sc(C)c1C	32.0%	0.5%	-3.6%	-0.1	0.3%	6.6
CCOc1ccccc1CNC(=O)c1ccc(CS(=O)Cc2cccc(Cl)c2)o1 (configuration not stated)	.	-0.1%	.	.	-0.6%	.
C=CCc1ccccc1OCCn1c(C2CC(=O)N(Cc3ccc(F)cc3)C2)nc2ccccc21 (configuration not stated)	.	-13.7%	.	.	-0.8%	.
Cn1c(N=Nc2ccc(N3CCOCC3)cc2)[n+](C)c2ccccc21	7.94µM*	-6.6%	5.4%	-15.8	-2.2%	?
BrC1CCC(Br)C(Br)CCC(Br)C(Br)CCC1Br (configuration not stated)	.	-5.5%[201 µM]	.	.	-3.2%[201 µM]	.
SMILES	NPSR antag	TRb-SRC2 inh	TCR act	FBPA coupling cs	TR SRC2 fluor cs	TSHR antag
Cc1nc(N2CCN(C(=O)c3ccco3)CC2)c(C#N)c2c1CCCC2	.	.	2.6%	-2.3	.	2.6
CCc1ccc(NC(=O)c2nc(S(=O)(=O)Cc3ccccc3)ncc2Cl)cc1	.	.	.	-5.2	.	-73.9*
CN(C)c1oc(-c2ccccc2Cl)nc1C#N	-18.8%[46.1 µM]	3.9%	-2.0%	2.6	-0.5%	8.1
CN(C)c1cccc2c1c(NC(=O)Nc1ccccc1)nn2C	38.4%	-3.7%	9.8%	-31.0*	-2.2%	-14.1
CC(=O)Nc1ccc(S(=O)(=O)Nc2c(NC3CCCCC3)c3ccccc3oc2=O)cc1	.	.	-1.7%	1.2	.	-89.2*
CC1=C(C)/C(=N\OS(=O)(=O)c2ccccc2)C=CC1=O	5.01µM*	4.2%	2.2%	-77.3*	-0.6%	-27.3
CCCCn1c(/C=C/c2ccco2)nc2ccccc21	-23.1%[46.1 µM]	-4.7%	0.9%[46.1 µM]	-5.4	10.6%	17.4
CCOC(=O)c1c(NC(=O)/C=C/C(=O)O)sc(C)c1-c1ccc(C(C)(C)C)cc1	10µM*	?	4.1%	13.9	-6.2%	?
Cc1ccc(-c2nn(-c3ccccc3)cc2C=C2C(=O)CC(C)(C)CC2=O)cc1	-5.2%[46.1 µM]	-11.7%	-0.8%	-1.7	0.2%	12.1
COc1ccc(NC(=O)CC2C(=O)N(c3ccccc3)C(=O)N2CCc2sccc2C)cc1 (configuration not stated)	.	3.4%	.	.	0.6%	.
CC(=O)C1=C(C)NC(SCC(=O)c2ccc(Cl)c(Cl)c2)=C(C#N)C1c1ccco1 (configuration not stated)	10µM*	1.3%	10.9%	-1.6	-4.8%	.
COc1c(O)cc(O)cc1O	.	3.5%	.	1.1	-3.2%	.
COCCCNC(=O)CCc1c(C)nc2cc(-c3ccc(Cl)cc3)nn2c1C	.	-3.8%	.	.	-9.9%	.
CCn1c(CSc2n[nH]c(N)n2)nc2cc(C(=O)O)ccc21	2.7%	28.2µM*	5.0%	3.3	35.5µM*[fluorescent]	-4.6
Cc1ccc(C2C(C#N)=C(N)SC(N)=C2C#N)cc1	23.0%[46.1 µM]	-3.9%	-2.8%	-15.6	2.7%	-14.7
Cc1[nH][nH]c(=O)c1C(c1ccc(-c2cccc(C(=O)O)c2)o1)c1c(C)[nH][nH]c1=O	-9.7%	-22.4%	2.9%	-30.9*	-3.9%	-10.6
O=C(O)CN1C(=O)C2C3CC(C2C1=O)C1C(c2ccccc2)c2sc(=O)[nH]c2SC31 (configuration not stated)	14.3%	1.9%	-5.7%	1.0	0.3%	5.5
CCN(C(=O)c1cc2c(=O)oc3ccccc3c2s1)c1ccccc1F	.	2.5%	.	.	-5.3%	.
CC(C)C1=CC(=Nc2ccc(S(N)(=O)=O)cc2)C=C(C(C)C)C1=O	.	.	-0.2%	-43.1*	.	-2.4
